Measured values from publication PMC9838217, “Structure of SALL4 zinc finger domain reveals link between AT-rich DNA binding and Okihiro syndrome”.
Substitutions are numbered along the chain they refer to.

Molecular target: T1, SALL4 ZFC4 R900W (HT-SELEX) (Mus musculus, UniProt Q8BX22 870-940, R900W)
T1 sequence: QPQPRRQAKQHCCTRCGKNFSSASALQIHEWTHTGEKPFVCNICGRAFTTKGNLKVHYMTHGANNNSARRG
Assay: HT-SELEX; high values mean tight binding
Settings: protein: recombinant; vector His6-GST; dsDNA, one strand shown
Method in brief: (§1)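 A 100 µl reaction of 10 mM Tris–HCl pH 7.5, 50 mM NaCl, poly(dI-dC) and DTT held purified recombinant mouse SALL4 zinc finger cluster 4 (residues 870–940, 1 µg) and library DNA (1.5 µg first cycle, 200 ng later) for 10 min at room temperature. Complexes captured on Ni2+ beads were washed, PCR-amplified and reselected for up to 6 cycles, in triplicate, then MiSeq-sequenced and scanned for 6-mers. Binding signal is the read fraction of each canonical k-mer expressed as fold change over the initial random library.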

Sequence	binding signal
GCGTCA	0.266 ± 0.00412 fold-change vs cycle 0
CCCCCA	0.312 ± 0.0194 fold-change vs cycle 0
CCGGCG	0.0367 ± 0.00313 fold-change vs cycle 0
CTACGC	0.278 ± 0.0143 fold-change vs cycle 0
AGGCAC	0.34 ± 0.0246 fold-change vs cycle 0
AGCGGA	0.313 ± 0.018 fold-change vs cycle 0
ACGGCT	0.272 ± 0.0156 fold-change vs cycle 0
GCGCAA	0.123 ± 0.00425 fold-change vs cycle 0
AAGCCC	0.353 ± 0.015 fold-change vs cycle 0
GCTAGC	0.329 ± 0.0178 fold-change vs cycle 0
ACTATG	1.37 ± 0.0399 fold-change vs cycle 0
CACGCG	0.116 ± 0.0104 fold-change vs cycle 0
ACGTCG	0.298 ± 0.0109 fold-change vs cycle 0
CGAGGC	0.149 ± 0.0127 fold-change vs cycle 0
CCCGCG	0.0543 ± 0.006 fold-change vs cycle 0
CCGGTC	0.202 ± 0.0231 fold-change vs cycle 0
GAGCGC	0.088 ± 0.00871 fold-change vs cycle 0
CGCCCA	0.107 ± 0.00392 fold-change vs cycle 0
GGCAGA	0.306 ± 0.0166 fold-change vs cycle 0
GGACCC	0.246 ± 0.0211 fold-change vs cycle 0

Sequence	binding signal
ATCGGC	0.223 ± 0.00552 fold-change vs cycle 0
CGAGCG	0.115 ± 0.0072 fold-change vs cycle 0
AGGCCG	0.104 ± 0.0123 fold-change vs cycle 0
GGCGAC	0.0863 ± 0.00668 fold-change vs cycle 0
CTCGCA	0.319 ± 0.0197 fold-change vs cycle 0
GGTGCA	0.359 ± 0.0169 fold-change vs cycle 0
GGCTGA	0.349 ± 0.0304 fold-change vs cycle 0
CCGCAG	0.123 ± 0.0191 fold-change vs cycle 0
GGGCAA	0.299 ± 0.00241 fold-change vs cycle 0
CGCTCA	0.311 ± 0.0311 fold-change vs cycle 0
CGGAGC	0.166 ± 0.00611 fold-change vs cycle 0
CCGAGC	0.158 ± 0.00799 fold-change vs cycle 0
CCGCGC	0.0273 ± 0.00598 fold-change vs cycle 0
AGCTGC	0.284 ± 0.0104 fold-change vs cycle 0
CTGCGA	0.28 ± 0.0255 fold-change vs cycle 0
CGTCGA	0.282 ± 0.0144 fold-change vs cycle 0
CGGCTC	0.124 ± 0.00754 fold-change vs cycle 0
CATGGC	0.357 ± 0.0224 fold-change vs cycle 0
CCTCGC	0.171 ± 0.0115 fold-change vs cycle 0
CCCGGG	0.132 ± 0.0102 fold-change vs cycle 0

Molecular target: T2, SALL4 ZFC4 G921D (HT-SELEX) (Mus musculus, UniProt Q8BX22 870-940, G921D)
T2 sequence: T1 sequence with W31R, G52D
Assay: HT-SELEX; high values mean tight binding
Settings: protein: recombinant; vector His6-GST; dsDNA, one strand shown
Method in brief: as §1

Sequence	binding signal
GCGTCA	0.39 ± 0.0541 fold-change vs cycle 0
CCCCCA	0.423 ± 0.0709 fold-change vs cycle 0
CCGGCG	0.128 ± 0.0641 fold-change vs cycle 0
CTACGC	0.414 ± 0.0855 fold-change vs cycle 0
AGGCAC	0.486 ± 0.0565 fold-change vs cycle 0
AGCGGA	0.432 ± 0.054 fold-change vs cycle 0
ACGGCT	0.399 ± 0.0636 fold-change vs cycle 0
GCGCAA	0.249 ± 0.0828 fold-change vs cycle 0
AAGCCC	0.475 ± 0.062 fold-change vs cycle 0
GCTAGC	0.477 ± 0.0879 fold-change vs cycle 0
ACTATG	1.34 ± 0.0843 fold-change vs cycle 0
CACGCG	0.214 ± 0.0541 fold-change vs cycle 0
ACGTCG	0.438 ± 0.0515 fold-change vs cycle 0
CGAGGC	0.271 ± 0.0651 fold-change vs cycle 0
CCCGCG	0.134 ± 0.057 fold-change vs cycle 0
CCGGTC	0.315 ± 0.0731 fold-change vs cycle 0
GAGCGC	0.196 ± 0.0698 fold-change vs cycle 0
CGCCCA	0.227 ± 0.0707 fold-change vs cycle 0
GGCAGA	0.438 ± 0.0703 fold-change vs cycle 0
GGACCC	0.387 ± 0.0656 fold-change vs cycle 0

Sequence	binding signal
ATCGGC	0.362 ± 0.0707 fold-change vs cycle 0
CGAGCG	0.24 ± 0.0639 fold-change vs cycle 0
AGGCCG	0.216 ± 0.0702 fold-change vs cycle 0
GGCGAC	0.208 ± 0.0638 fold-change vs cycle 0
CTCGCA	0.471 ± 0.0656 fold-change vs cycle 0
GGTGCA	0.479 ± 0.0732 fold-change vs cycle 0
GGCTGA	0.483 ± 0.072 fold-change vs cycle 0
CCGCAG	0.234 ± 0.0772 fold-change vs cycle 0
GGGCAA	0.434 ± 0.0775 fold-change vs cycle 0
CGCTCA	0.445 ± 0.0603 fold-change vs cycle 0
CGGAGC	0.286 ± 0.0677 fold-change vs cycle 0
CCGAGC	0.273 ± 0.0808 fold-change vs cycle 0
CCGCGC	0.0941 ± 0.0469 fold-change vs cycle 0
AGCTGC	0.414 ± 0.0709 fold-change vs cycle 0
CTGCGA	0.404 ± 0.0745 fold-change vs cycle 0
CGTCGA	0.423 ± 0.0617 fold-change vs cycle 0
CGGCTC	0.242 ± 0.0735 fold-change vs cycle 0
CATGGC	0.495 ± 0.0505 fold-change vs cycle 0
CCTCGC	0.295 ± 0.0773 fold-change vs cycle 0
CCCGGG	0.234 ± 0.0711 fold-change vs cycle 0
